# Laboratory results as given in paper PMC11006913.
# Columns and labels:
# Assay in all cases: PBM; 200 nM protein, PBS
# Conditions in all cases: dsDNA, one strand shown
# HOXB9 [1] = target: HOXB9 (Homo sapiens, UniProt P17482 171-250, T197M)
# HOXA2 [2] = target: HOXA2 (Homo sapiens, UniProt O43364 129-215, R185T)
# HOXB9 [3] = target: HOXB9 (Homo sapiens, UniProt P17482 171-250)
# HOXA2 [4] = target: HOXA2 (Homo sapiens, UniProt O43364 129-215, R185K)
# HOXB9 [5] = target: HOXB9 (Homo sapiens, UniProt P17482 171-250, R186Q)
# Chain of HOXB9 (Homo sapiens, UniProt P17482 171-250, R186Q) (P17482 171-250 R186Q): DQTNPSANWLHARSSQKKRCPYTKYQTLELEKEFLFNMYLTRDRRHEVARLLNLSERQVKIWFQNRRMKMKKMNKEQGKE
# HOXA2 [6] = target: HOXA2 (Homo sapiens, UniProt O43364 129-215, Y150S)
# Chain of HOXA2 (Homo sapiens, UniProt O43364 129-215, Y150S) (O43364 129-215 Y150S): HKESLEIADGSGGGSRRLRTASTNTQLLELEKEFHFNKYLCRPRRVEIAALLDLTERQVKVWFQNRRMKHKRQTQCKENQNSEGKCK
# HOXA2 [7] = target: HOXA2 (Homo sapiens, UniProt O43364 129-215)
# Chain of HOXA2 (Homo sapiens, UniProt O43364 129-215) (O43364 129-215): as the sequence (O43364 129-215 Y150S) above, with S22Y counted along it
# Chain of HOXB9 (Homo sapiens, UniProt P17482 171-250) (P17482 171-250): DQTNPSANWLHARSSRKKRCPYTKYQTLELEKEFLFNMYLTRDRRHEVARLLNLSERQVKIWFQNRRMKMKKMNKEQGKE
# Chain of HOXB9 (Homo sapiens, UniProt P17482 171-250, T197M) (P17482 171-250 T197M): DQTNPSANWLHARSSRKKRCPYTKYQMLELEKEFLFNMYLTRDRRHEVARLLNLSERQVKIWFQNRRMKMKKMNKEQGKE
# Chain of HOXA2 (Homo sapiens, UniProt O43364 129-215, R185K) (O43364 129-215 R185K): as the sequence (O43364 129-215 Y150S) above, with S22Y, R57K counted along it
# Chain of HOXA2 (Homo sapiens, UniProt O43364 129-215, R185T) (O43364 129-215 R185T): as the sequence (O43364 129-215 Y150S) above, with S22Y, R57T counted along it
sequence,measurement,setting,value
GAACCGGC,binding signal,HOXB9 [1],"8.52 upbm affinity estimate (log intensity, higher = more binding, comparable within an allelic series)"
same,binding signal,HOXA2 [2],"7.08 upbm affinity estimate (log intensity, higher = more binding, comparable within an allelic series)"
same,binding signal,HOXB9 [3],"8.43 upbm affinity estimate (log intensity, higher = more binding, comparable within an allelic series)"
same,binding signal,HOXA2 [4],"10.2 upbm affinity estimate (log intensity, higher = more binding, comparable within an allelic series)"
same,binding signal,HOXB9 [5],"8.48 upbm affinity estimate (log intensity, higher = more binding, comparable within an allelic series)"
same,binding signal,HOXA2 [6],"10.4 upbm affinity estimate (log intensity, higher = more binding, comparable within an allelic series)"
same,binding signal,HOXA2 [7],"7.09 upbm affinity estimate (log intensity, higher = more binding, comparable within an allelic series)"
ACCGGGGA,binding signal,HOXB9 [1],"8.44 upbm affinity estimate (log intensity, higher = more binding, comparable within an allelic series)"
same,binding signal,HOXB9 [3],"8.19 upbm affinity estimate (log intensity, higher = more binding, comparable within an allelic series)"
same,binding signal,HOXB9 [5],"8.23 upbm affinity estimate (log intensity, higher = more binding, comparable within an allelic series)"
CAGATCGG,binding signal,HOXB9 [1],"8.72 upbm affinity estimate (log intensity, higher = more binding, comparable within an allelic series)"
same,binding signal,HOXB9 [3],"8.44 upbm affinity estimate (log intensity, higher = more binding, comparable within an allelic series)"
same,binding signal,HOXB9 [5],"8.55 upbm affinity estimate (log intensity, higher = more binding, comparable within an allelic series)"
CGTAGGCC,binding signal,HOXB9 [1],"8.47 upbm affinity estimate (log intensity, higher = more binding, comparable within an allelic series)"
same,binding signal,HOXB9 [3],"8.61 upbm affinity estimate (log intensity, higher = more binding, comparable within an allelic series)"
same,binding signal,HOXB9 [5],"8.63 upbm affinity estimate (log intensity, higher = more binding, comparable within an allelic series)"
ATAAATGA,binding signal,HOXB9 [1],"9.72 upbm affinity estimate (log intensity, higher = more binding, comparable within an allelic series)"
same,binding signal,HOXB9 [3],"11 upbm affinity estimate (log intensity, higher = more binding, comparable within an allelic series)"
same,binding signal,HOXB9 [5],"10.8 upbm affinity estimate (log intensity, higher = more binding, comparable within an allelic series)"
GCCGCAGA,binding signal,HOXB9 [1],"8.65 upbm affinity estimate (log intensity, higher = more binding, comparable within an allelic series)"
same,binding signal,HOXB9 [3],"8.62 upbm affinity estimate (log intensity, higher = more binding, comparable within an allelic series)"
same,binding signal,HOXB9 [5],"8.62 upbm affinity estimate (log intensity, higher = more binding, comparable within an allelic series)"
AGCCCCGG,binding signal,HOXB9 [1],"8.65 upbm affinity estimate (log intensity, higher = more binding, comparable within an allelic series)"
same,binding signal,HOXB9 [3],"8.31 upbm affinity estimate (log intensity, higher = more binding, comparable within an allelic series)"
same,binding signal,HOXB9 [5],"8.53 upbm affinity estimate (log intensity, higher = more binding, comparable within an allelic series)"
CTGGCGTC,binding signal,HOXB9 [1],"8.43 upbm affinity estimate (log intensity, higher = more binding, comparable within an allelic series)"
same,binding signal,HOXB9 [3],"8.27 upbm affinity estimate (log intensity, higher = more binding, comparable within an allelic series)"
same,binding signal,HOXB9 [5],"8.34 upbm affinity estimate (log intensity, higher = more binding, comparable within an allelic series)"
CGGGCAAC,binding signal,HOXB9 [1],"8.62 upbm affinity estimate (log intensity, higher = more binding, comparable within an allelic series)"
same,binding signal,HOXB9 [3],"8.62 upbm affinity estimate (log intensity, higher = more binding, comparable within an allelic series)"
same,binding signal,HOXB9 [5],"8.68 upbm affinity estimate (log intensity, higher = more binding, comparable within an allelic series)"
CCGCAGCC,binding signal,HOXB9 [1],"8.52 upbm affinity estimate (log intensity, higher = more binding, comparable within an allelic series)"
same,binding signal,HOXB9 [3],"8.38 upbm affinity estimate (log intensity, higher = more binding, comparable within an allelic series)"
same,binding signal,HOXB9 [5],"8.47 upbm affinity estimate (log intensity, higher = more binding, comparable within an allelic series)"
GCCGGGCC,binding signal,HOXB9 [1],"8.36 upbm affinity estimate (log intensity, higher = more binding, comparable within an allelic series)"
same,binding signal,HOXB9 [3],"8.42 upbm affinity estimate (log intensity, higher = more binding, comparable within an allelic series)"
same,binding signal,HOXB9 [5],"8.41 upbm affinity estimate (log intensity, higher = more binding, comparable within an allelic series)"
CCTATAAG,binding signal,HOXB9 [1],"9.17 upbm affinity estimate (log intensity, higher = more binding, comparable within an allelic series)"
same,binding signal,HOXB9 [3],"9.71 upbm affinity estimate (log intensity, higher = more binding, comparable within an allelic series)"
CTCAGGCC,binding signal,HOXB9 [1],"8.41 upbm affinity estimate (log intensity, higher = more binding, comparable within an allelic series)"
same,binding signal,HOXA2 [2],"7.06 upbm affinity estimate (log intensity, higher = more binding, comparable within an allelic series)"
same,binding signal,HOXB9 [3],"8.36 upbm affinity estimate (log intensity, higher = more binding, comparable within an allelic series)"
same,binding signal,HOXA2 [4],"10.3 upbm affinity estimate (log intensity, higher = more binding, comparable within an allelic series)"
same,binding signal,HOXB9 [5],"8.4 upbm affinity estimate (log intensity, higher = more binding, comparable within an allelic series)"
same,binding signal,HOXA2 [6],"10.4 upbm affinity estimate (log intensity, higher = more binding, comparable within an allelic series)"
same,binding signal,HOXA2 [7],"7.06 upbm affinity estimate (log intensity, higher = more binding, comparable within an allelic series)"
GGTTCGGA,binding signal,HOXB9 [1],"8.66 upbm affinity estimate (log intensity, higher = more binding, comparable within an allelic series)"
same,binding signal,HOXB9 [3],"8.54 upbm affinity estimate (log intensity, higher = more binding, comparable within an allelic series)"
same,binding signal,HOXB9 [5],"8.53 upbm affinity estimate (log intensity, higher = more binding, comparable within an allelic series)"
CCCGCAAG,binding signal,HOXB9 [1],"8.42 upbm affinity estimate (log intensity, higher = more binding, comparable within an allelic series)"
same,binding signal,HOXB9 [3],"8.44 upbm affinity estimate (log intensity, higher = more binding, comparable within an allelic series)"
same,binding signal,HOXB9 [5],"8.51 upbm affinity estimate (log intensity, higher = more binding, comparable within an allelic series)"
CCGGACGC,binding signal,HOXB9 [1],"8.6 upbm affinity estimate (log intensity, higher = more binding, comparable within an allelic series)"
same,binding signal,HOXB9 [3],"8.5 upbm affinity estimate (log intensity, higher = more binding, comparable within an allelic series)"
same,binding signal,HOXB9 [5],"8.59 upbm affinity estimate (log intensity, higher = more binding, comparable within an allelic series)"
GACTGACC,binding signal,HOXB9 [1],"8.57 upbm affinity estimate (log intensity, higher = more binding, comparable within an allelic series)"
same,binding signal,HOXB9 [3],"8.7 upbm affinity estimate (log intensity, higher = more binding, comparable within an allelic series)"
same,binding signal,HOXB9 [5],"8.7 upbm affinity estimate (log intensity, higher = more binding, comparable within an allelic series)"
AAGCCACC,binding signal,HOXB9 [1],"8.58 upbm affinity estimate (log intensity, higher = more binding, comparable within an allelic series)"
same,binding signal,HOXB9 [3],"8.55 upbm affinity estimate (log intensity, higher = more binding, comparable within an allelic series)"
same,binding signal,HOXB9 [5],"8.63 upbm affinity estimate (log intensity, higher = more binding, comparable within an allelic series)"
CGCCCAGA,binding signal,HOXB9 [1],"8.62 upbm affinity estimate (log intensity, higher = more binding, comparable within an allelic series)"
same,binding signal,HOXB9 [3],"8.59 upbm affinity estimate (log intensity, higher = more binding, comparable within an allelic series)"
same,binding signal,HOXB9 [5],"8.62 upbm affinity estimate (log intensity, higher = more binding, comparable within an allelic series)"
GTGGCGGA,binding signal,HOXB9 [1],"8.44 upbm affinity estimate (log intensity, higher = more binding, comparable within an allelic series)"
same,binding signal,HOXB9 [3],"8.58 upbm affinity estimate (log intensity, higher = more binding, comparable within an allelic series)"
same,binding signal,HOXB9 [5],"8.61 upbm affinity estimate (log intensity, higher = more binding, comparable within an allelic series)"
GCAGGCCC,binding signal,HOXB9 [1],"8.19 upbm affinity estimate (log intensity, higher = more binding, comparable within an allelic series)"
same,binding signal,HOXB9 [3],"8.31 upbm affinity estimate (log intensity, higher = more binding, comparable within an allelic series)"
same,binding signal,HOXB9 [5],"8.26 upbm affinity estimate (log intensity, higher = more binding, comparable within an allelic series)"
ATAAATTG,binding signal,HOXB9 [1],"9.96 upbm affinity estimate (log intensity, higher = more binding, comparable within an allelic series)"
